# Data: PubChem BioAssay
# The source made the active and inactive calls.
# Assays:
# [1] = small molecules captured by biotinylated probe aFSTL3 – biochemical, small-molecule microarray, fluorescence 635/667, stem cell growth factor project, primary screen (AID 1064); conditions: higher = more signal;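 also: measures binding of the biotinylated anti-FSTL3 antibody to printed compounds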
# [2] = binders from COS7 lysate, DM2A8 probe, primary screen, torsin A project, cell lysate, small-molecule microarray, fluorescence 635/667 (AID 1065); conditions: higher = more signal, COS7 lysate expressing mutant human TOR1A
# [3] = small molecules captured by biotinylated probe aFGF2 – biochemical, small-molecule microarray, fluorescence 635/667, stem cell growth factor project, primary screen (AID 1067); conditions: higher = more signal;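 also: measures binding of biotinylated aFGF2 protein to printed compounds on slides; z-score merges feature fluorescence and signal-to-noise across triplicate slides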
# [4] = small molecules captured by biotinylated probe aFGF10 – biochemical, small-molecule microarray, fluorescence 635/667, stem cell growth factor project, primary screen (AID 1071); conditions: higher = more signal;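 also: score merges 667 nm spot intensity and signal to noise from triplicate slides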
# [5] = target: Neurogenic locus notch homolog protein 2 (Homo sapiens) (UniProt Q04721); assay: small molecules binding Notch2 protein – biochemical, small-molecule microarray, 635 nm fluorescence, stem cell growth factors, primary screen (AID 1073); conditions: higher = more signal
# [6] = target: Pro-neuregulin-1, membrane-bound isoform (Homo sapiens) (UniProt Q02297); assay: small molecules binding neuregulin-1 protein – biochemical, small-molecule microarray, fluorescence 635/667, psychiatric disease protein project, primary screen (AID 1075); conditions: NRG1 binding, 635 nm fluorescence, higher = more signal;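 also: score combines 667 nm spot fluorescence with signal to noise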
# Chain of Pro-neuregulin-1, membrane-bound isoform (Homo sapiens) (Q02297 whole entry, looked up, the tested form may be a part, canonical isoform): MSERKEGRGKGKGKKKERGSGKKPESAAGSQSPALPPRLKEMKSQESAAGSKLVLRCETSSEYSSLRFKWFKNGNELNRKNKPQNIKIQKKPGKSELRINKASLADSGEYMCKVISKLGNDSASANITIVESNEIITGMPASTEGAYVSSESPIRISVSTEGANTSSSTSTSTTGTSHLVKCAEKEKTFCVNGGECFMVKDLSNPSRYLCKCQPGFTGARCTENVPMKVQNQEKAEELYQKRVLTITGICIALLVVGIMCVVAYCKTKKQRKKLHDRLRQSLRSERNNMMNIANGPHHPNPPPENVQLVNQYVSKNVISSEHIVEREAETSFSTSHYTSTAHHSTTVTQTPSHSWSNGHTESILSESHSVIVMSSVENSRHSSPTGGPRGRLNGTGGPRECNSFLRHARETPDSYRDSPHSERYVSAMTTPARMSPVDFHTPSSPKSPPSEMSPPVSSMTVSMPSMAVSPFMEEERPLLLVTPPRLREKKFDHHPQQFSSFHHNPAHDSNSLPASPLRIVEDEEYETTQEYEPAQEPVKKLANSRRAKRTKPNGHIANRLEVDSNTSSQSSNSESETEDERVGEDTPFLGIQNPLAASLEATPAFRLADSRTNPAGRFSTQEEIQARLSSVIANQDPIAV
# [7] = system: Neuregulin-1 EGF-like domain; assay: small molecules binding NRG1 EGF domain – biochemical, small-molecule microarray, 635 nm fluorescence, primary screen (AID 1081); conditions: higher = more signal;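 also: binding of the protein to compounds printed on small-molecule microarray slides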
# [8] = FRG1 expression reporter modulators in myotubes – cell-based, C2C12 myotubes, firefly/Renilla luciferase, luminescence, FRG1 inhibition for FSHD, primary screen (AID 1084); conditions: FRG1 promoter luciferase, higher = more signal, called active from +8 up or from −8 down
# [9] = small molecules captured by biotinylated probe aFST – biochemical, small-molecule microarray, fluorescence 635/667, stem cell growth factor project, primary screen (AID 1086); conditions: higher = more signal;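 also: score merges 667 nm fluorescence with signal-to-noise of each printed compound spot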
# [10] = binders of probe aHhip on microarray, primary screen, stem cell growth factor project, biochemical, small-molecule microarray, fluorescence 635/667 (AID 1087); conditions: higher = more signal;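 also: score merges spot fluorescence at 667nm with spot signal to noise ratio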
# [11] = system: PRMT1 (protein arginine N-methyltransferase 1); assay: small molecules binding arginine methyltransferase PRMT1 – biochemical, small-molecule microarray, 635 nm fluorescence, primary screen (AID 1088); conditions: higher = more signal;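 also: binding of Prmt1 protein to compounds spotted on small-molecule microarray slides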
# [12] = growth effects on S. cerevisiae YJM789 – YJM789 clinical isolate, OD600, 24 h, basal, primary screen (AID 1089); conditions: higher = more signal, called active from +8 up or from −8 down;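 also: growth of clinical yeast isolate S. cerevisiae YJM 789 seeded 1000 cells per well; test concentration not given here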
# [13] = S. pombe growth modifiers, basal conditions – strain 972, OD600, 24 h, no modulator, primary screen (AID 1090);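 also: basal condition with compound alone and no growth modifier present; test concentration not given here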; conditions: S. pombe 972 growth, higher = more signal, called active from +8 up or from −8 down
# [14] = budding yeast growth modifiers under rapamycin – strain BY4716, OD600, 96 h, primary screen (AID 1091); also: test concentration not given here; conditions: S. cerevisiae BY4716 + rapamycin, higher = more signal, called active from +8 up or from −8 down
# [15] = target: Torsin-1A-interacting protein 2 (Homo sapiens) (UniProt Q8NFQ8); assay: small molecules binding lysate-expressed LULL1 – cell lysate, human LULL1 lysate, 635/667 nm fluorescence, primary screen (AID 1092); conditions: small-molecule microarray, hLULL1 lysate binding, 635 nm fluorescence; higher = more signal;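 also: probe is lysate of COS7 cells overexpressing human LULL1; score merges per-feature 667 nm fluorescence with signal-to-noise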
# Chain of Torsin-1A-interacting protein 2 (Homo sapiens) (Q8NFQ8 whole entry, looked up): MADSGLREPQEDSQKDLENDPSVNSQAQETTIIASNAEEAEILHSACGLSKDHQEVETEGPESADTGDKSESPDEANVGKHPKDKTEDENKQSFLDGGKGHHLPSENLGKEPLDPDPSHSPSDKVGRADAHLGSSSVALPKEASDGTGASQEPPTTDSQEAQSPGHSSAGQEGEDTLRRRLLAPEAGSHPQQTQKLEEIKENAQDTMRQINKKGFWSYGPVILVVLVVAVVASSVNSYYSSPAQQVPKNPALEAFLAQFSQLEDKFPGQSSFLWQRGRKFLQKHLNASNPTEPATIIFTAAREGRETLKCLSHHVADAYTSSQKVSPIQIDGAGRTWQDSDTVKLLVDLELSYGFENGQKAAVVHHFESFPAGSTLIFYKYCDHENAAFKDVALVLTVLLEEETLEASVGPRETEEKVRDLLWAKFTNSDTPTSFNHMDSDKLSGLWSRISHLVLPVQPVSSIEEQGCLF
# [16] = optical density change of DRC41 E. coli – strain DRC41, OD650, 24 h, E. coli filamentation project, primary screen (AID 1093);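 also: MC1000 strain lacking acrAB efflux and sulA so SOS filamentation is blocked; test concentration not given here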; conditions: E. coli DRC41 growth, higher = more signal, called active from +8 up or from −8 down
# [17] = probe aLefty2 binding to arrayed compounds – biochemical, biotinylated probe, 635/667 nm fluorescence, primary screen (AID 1094); conditions: small-molecule microarray, higher = more signal;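 also: score merges spot fluorescence near 667 nm with spot signal-to-noise ratio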
# [18] = system: Noggin (protein binding on small-molecule microarray); assay: small molecules binding Noggin protein – biochemical, 635/667 nm fluorescence, primary screen (AID 1095); conditions: 635 nm fluorescence, higher = more signal;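 also: score merges 667 nm feature fluorescence with signal to noise over triplicate slides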
# [19] = target: Neurogenic locus notch homolog protein 3 (Homo sapiens) (UniProt Q9UM47); assay: small molecules binding NOTCH3 protein – biochemical, 635/667 nm fluorescence, primary screen (AID 1096); conditions: small-molecule microarray, 635 nm fluorescence, higher = more signal
# Chain of Neurogenic locus notch homolog protein 3 (Homo sapiens) (Q9UM47 whole entry, looked up): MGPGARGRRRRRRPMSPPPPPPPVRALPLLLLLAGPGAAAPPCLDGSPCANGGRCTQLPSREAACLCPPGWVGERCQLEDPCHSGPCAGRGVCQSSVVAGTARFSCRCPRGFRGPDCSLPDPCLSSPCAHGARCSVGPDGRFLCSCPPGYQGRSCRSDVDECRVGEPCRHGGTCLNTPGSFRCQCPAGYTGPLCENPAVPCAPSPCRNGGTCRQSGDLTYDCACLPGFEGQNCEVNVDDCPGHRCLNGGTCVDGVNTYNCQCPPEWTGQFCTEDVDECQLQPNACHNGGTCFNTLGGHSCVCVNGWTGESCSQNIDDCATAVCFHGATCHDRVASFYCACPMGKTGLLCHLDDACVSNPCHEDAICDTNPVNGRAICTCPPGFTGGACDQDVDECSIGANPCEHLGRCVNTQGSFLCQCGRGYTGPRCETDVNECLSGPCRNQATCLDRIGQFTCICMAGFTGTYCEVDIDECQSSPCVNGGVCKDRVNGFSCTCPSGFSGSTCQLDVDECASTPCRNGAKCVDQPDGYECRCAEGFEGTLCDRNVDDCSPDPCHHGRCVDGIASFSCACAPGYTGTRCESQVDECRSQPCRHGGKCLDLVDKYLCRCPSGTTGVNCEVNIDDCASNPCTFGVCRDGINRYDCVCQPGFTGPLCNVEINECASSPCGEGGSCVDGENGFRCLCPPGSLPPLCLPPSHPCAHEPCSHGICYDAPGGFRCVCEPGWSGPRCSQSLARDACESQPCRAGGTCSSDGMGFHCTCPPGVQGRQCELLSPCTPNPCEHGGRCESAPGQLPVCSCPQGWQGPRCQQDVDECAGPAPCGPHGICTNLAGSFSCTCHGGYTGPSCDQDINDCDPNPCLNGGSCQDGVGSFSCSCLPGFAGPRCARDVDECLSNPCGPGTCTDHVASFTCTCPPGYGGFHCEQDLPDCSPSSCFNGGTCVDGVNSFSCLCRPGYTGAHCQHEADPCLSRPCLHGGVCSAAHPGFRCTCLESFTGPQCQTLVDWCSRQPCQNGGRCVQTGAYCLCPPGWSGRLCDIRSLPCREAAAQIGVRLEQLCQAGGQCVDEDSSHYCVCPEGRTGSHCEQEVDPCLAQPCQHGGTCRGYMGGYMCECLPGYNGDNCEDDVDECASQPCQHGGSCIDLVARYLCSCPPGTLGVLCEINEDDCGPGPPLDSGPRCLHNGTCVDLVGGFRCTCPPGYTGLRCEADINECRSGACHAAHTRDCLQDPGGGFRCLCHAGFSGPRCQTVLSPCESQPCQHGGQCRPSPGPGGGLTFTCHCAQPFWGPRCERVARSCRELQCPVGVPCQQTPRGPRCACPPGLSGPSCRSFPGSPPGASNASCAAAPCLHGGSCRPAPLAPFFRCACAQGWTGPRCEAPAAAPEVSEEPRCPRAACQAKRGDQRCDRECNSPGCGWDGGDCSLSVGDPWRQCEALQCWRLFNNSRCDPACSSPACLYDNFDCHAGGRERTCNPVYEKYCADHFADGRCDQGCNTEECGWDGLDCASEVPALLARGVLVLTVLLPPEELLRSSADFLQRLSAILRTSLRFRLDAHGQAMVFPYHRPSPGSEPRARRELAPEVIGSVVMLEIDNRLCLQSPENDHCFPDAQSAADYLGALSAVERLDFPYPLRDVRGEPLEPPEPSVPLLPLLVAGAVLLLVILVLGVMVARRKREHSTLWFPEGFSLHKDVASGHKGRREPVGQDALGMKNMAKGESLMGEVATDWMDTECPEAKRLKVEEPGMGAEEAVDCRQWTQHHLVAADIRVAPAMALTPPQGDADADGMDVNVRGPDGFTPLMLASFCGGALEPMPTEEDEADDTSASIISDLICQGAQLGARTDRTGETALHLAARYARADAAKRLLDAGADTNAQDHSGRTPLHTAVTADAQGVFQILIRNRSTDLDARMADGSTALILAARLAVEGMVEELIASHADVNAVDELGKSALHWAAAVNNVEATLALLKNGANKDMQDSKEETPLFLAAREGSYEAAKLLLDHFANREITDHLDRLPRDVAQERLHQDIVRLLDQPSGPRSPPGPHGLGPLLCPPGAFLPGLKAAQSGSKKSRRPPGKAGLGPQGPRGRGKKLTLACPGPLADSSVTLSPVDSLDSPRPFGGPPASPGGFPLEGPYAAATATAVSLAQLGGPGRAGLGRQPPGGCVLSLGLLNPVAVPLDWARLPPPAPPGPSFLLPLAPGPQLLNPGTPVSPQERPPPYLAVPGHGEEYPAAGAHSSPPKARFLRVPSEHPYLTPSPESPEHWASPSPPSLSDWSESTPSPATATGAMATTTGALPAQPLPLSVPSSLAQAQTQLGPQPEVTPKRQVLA
# [20] = probe aEGFR binding to arrayed compounds – biochemical, biotinylated probe, 635/667 nm fluorescence, primary screen (AID 1097); conditions: small-molecule microarray, higher = more signal;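 also: probe is a biotinylated anti-EGFR antibody binding compounds printed on slides; score combines fluorescence near 667 nm and signal to noise of each spot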
SMILES,composite z-score [1],composite z-score [2],composite z-score [3],composite z-score [4],composite z-score [5],composite z-score [6],composite z-score [7],z-score [8],composite z-score [9],composite z-score [10],composite z-score [11],z-score [12],z-score [13],z-score [14],composite z-score [15],z-score [16],composite z-score [17],composite z-score [18],composite z-score [19],composite z-score [20]
CC(C)C(=C=CC[C@H](O)c1ccccc1OCCO)C[C@H](O)c1ccccn1,-0.102,1.51,-0.125,0.486,0.695,1.66,1.36,-1.68 (inactive),0.164,-0.201,0.813,0.241 (inactive),-0.709 (inactive),-0.365 (inactive),2.27,0.662 (inactive),0.0374,0.247,0.719,0.151
O=C1C2C=CC(C(O)c3ccc(-c4ccccc4)s3)N(n3cnnc3)C2C(=O)N1Cc1ccccc1 (stereo not given),0.0626,-0.0982,-0.083,-0.0152,0.207,0.802,1.04,0.545 (inactive),0.415,-0.0645,0.147,-0.466 (inactive),-11.7 (active),-0.0238 (inactive),1.77,-0.485 (inactive),-0.0823,-0.0489,0.225,-0.0716
Cc1ccc([C@H]2C(C(=O)O)=C[C@@H](C)N2S(=O)(=O)c2ccc(C)cc2)cc1,0.247,-0.36,-0.0867,-0.337,-0.0054,1.52,0.962,-0.282 (inactive),-0.882,-0.201,0.896,-0.495 (inactive),-0.812 (inactive),-0.422 (inactive),3.71,-0.291 (inactive),0.0754,-0.24,-0.546,-0.165
Cc1ccc(S[C@]2(C(=O)NCc3ccccc3)CC(=O)N(Cc3ccccc3Cl)[C@@H]2c2ccc(CO)cc2I)cc1,0.715,-1.06,-0.104,-0.638,-0.848,0.288,0.539,-0.0143 (inactive),-0.319,-0.0645,1.08,-3.68 (inactive),-3.05 (inactive),0.103 (inactive),1.65,-0.592 (inactive),0.114,-1.07,-0.109,-0.168
O=C1OCCC=C[C@H]2OC34C=CCN(Cc5ccccc5)C(=O)[C@H]3N(CCCO)C(=O)[C@@H]4C12 (stereo not given in full),-0.274,0.0519,-0.116,-0.479,-0.747,-0.555,0.187,-0.138 (inactive),-0.327,-0.0003,-0.595,0.252 (inactive),-0.206 (inactive),-1.54 (inactive),0.549,2.79 (inactive),-0.0807,-0.335,-0.278,-0.175
C=CC[C@@]1(C(=O)NCC(O)CO)N=C(c2ccc(OCCCO)cc2)O[C@@H]1c1ccccc1N=[N+]=[N-] (stereo not given in full),0.638,1.22,0.0485,0.12,0.579,1.71,1.3,3.08 (inactive),1.39,0.158,1.18,-0.711 (inactive),-1.89 (inactive),0.068 (inactive),3.79,1.01 (inactive),0.208,0.84,1.04,0.0376
COCCOC(=O)N1C(=O)[C@@]2(c3cc(C#CCC(C(=O)OC)C(=O)OC)ccc31)[C@H](c1ccc(O)cc1)N1[C@H](c3ccccc3)[C@H](c3ccccc3)OC(=O)[C@H]1[C@@H]2C(N)=O,-0.239,0.365,0.0661,1.11,1.1,0.328,1.32,-0.4 (inactive),0.404,-0.124,1.28,-0.151 (inactive),0.431 (inactive),0.291 (inactive),3.06,-0.138 (inactive),0.216,0.604,0.828,0.0717
CC(C)C(=C=CC[C@@H](O)c1ccccc1OCCO)C[C@@H](O)c1ccccn1,-0.438,-0.0682,-0.153,0.477,0.0623,0.0795,1.19,-0.306 (inactive),0.272,0.176,0.439,2.46 (inactive),-0.18 (inactive),-1.1 (inactive),2.67,-0.0287 (inactive),-0.126,0.538,0.878,-0.099
COc1ccc([Si](C)(C)[C@@H]2[C@@H](CCn3cc([C@H](O)c4ccccc4)nn3)O[C@]3(C(=O)N(Cc4ccc(N5C(=O)c6cccc7cccc5c67)cc4)c4ccccc43)[C@H]2C)cc1,0.428,0.174,-0.162,-0.16,-0.574,0.569,0.594,-0.353 (inactive),-0.587,-0.199,0.534,0.316 (inactive),-0.197 (inactive),1.64 (inactive),1,1.05 (inactive),-0.0237,-0.345,0.0481,-0.217
COC(=O)[C@@]1(Cc2ccccc2)[C@H]2c3cc(C(=O)N4CCCC4)n(Cc4ccc(C)o4)c3C[C@H]2CN1C(=O)c1ccccc1,0.385,0.225,-0.162,0.0426,1.54,1.37,0.476,0.0318 (inactive),0.935,0.259,-0.179,-0.619 (inactive),0.122 (inactive),-0.564 (inactive),2.6,-0.564 (inactive),-0.0127,0.231,0.622,0.0226
